ATXN2 expr inh: Primary qHTS for Inhibitors of ATXN expression. AID 1745845, 2022. Potency, µM (highest dose often 57 µM), without a hit: at the highest dose activity change, negative = inhibition, usual class: inhibitors. HEK-293 ATXN2-luciferase reporter, luminescence, 24 h. 0.72% of 360,000 active; note: % is set by controls: 0 for no effect and ±100 for the full control effect; nearly all actives have a fitted effect of over 55% in size
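qHTS (up to 57 uM final) was run with 24 h compound exposure of reporter cells at 37 °C. Each well was multiplexed: SteadyGlo luminescence measured ATXN2-luciferase expression after a fluorogenic Gly-Phe-AFC viability readout (25 uM final).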
TDP1 cell CPT: qHTS for Inhibitors of human tyrosyl-DNA phosphodiesterase 1 (TDP1): qHTS in cells in presence of CPT | 12% of 420,000 active | Potency, µM (doses to about 46.2 µM), inactives show at the highest dose activity change, negative = growth inhibition, most hits filed as inhibitors | chicken DT40 Tdp1-/-;hTDP1 cells + 20 nM CPT, ATP luminescence, 48 h; note: % is set by controls: 0 for no effect and ±100 for the full control effect; nearly all actives have a fitted effect of over 55% in size
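Chicken DT40 Tdp1-/- cells complemented with human TDP1, 400 cells/well, exposed to compounds plus 20 nM camptothecin for at least 48 h at 37 C; viability read as ATP content by CellTiter-Glo luminescence.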
DT40 TDP1 no CPT: qHTS for Inhibitors of human tyrosyl-DNA phosphodiesterase 1 (TDP1): qHTS in cells in absence of CPT; Potency, µM (top dose mostly 46.2 µM), without a hit: top-dose activity change, negative = growth inhibition, hits mostly inhibitors; 15% of 420,000 active; DT40 Tdp1-/- hTDP1 cells, no CPT, ATP luminescence, 48 h; note: % is set by controls: 0 for no effect and ±100 for the full control effect; nearly all actives have a fitted effect of over 55% in size
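Chicken DT40 Tdp1-/- cells stably complemented with human TDP1 were seeded at 400 cells/well with DMSO in place of 20 nM camptothecin. After compound pinning, cells grew at least 48 hr at 37 °C; viability read by CellTiter-Glo luminescence.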
S2 tox: Viability Counterscreen for Primary qHTS for Inhibitors of ATXN expression | AID 651635, 2014 | 0.49% of 400,000 active | Potency, µM (titrated, usually from 56.7 µM), actives largely listed as cytotoxic | S2 cells (HEK-293 line with an ATXN2-luciferase reporter) viability, CellTiter-Fluor protease fluorescence, 24 h; note: nearly all actives have a fitted effect of over 40% in size
TGFb SMAD3 inh: qHTS for Inhibitors of TGF-b; HepG2 CAGA-GFP TGF-b/SMAD3 reporter, GFP fluorescence, 18 h; TGF-beta stimulated, 500 pg/mL final; Potency, µM (top dose mostly 46.1 µM), for the others: at the highest dose activity, negative = inhibition, actives largely listed as inhibitors; 1.2% of 410,000 active; AID 588855, 2011; note: % is set by controls: 0 for no effect and ±100 for the full control effect; nearly all actives have a fitted effect of over 65% in size
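Inhibition was scored as loss of TGF-beta-induced (500 pg/mL final, 18 hours, 37 degrees C) GFP in HEPG2 cells carrying a CAGA-GFP reporter, in DMEM with 1% FBS. Well GFP was summed per cell; Activity was normalised to unstimulated and stimulated DMSO wells, then concentration-response fitting.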
HepG2 tox: qHTS for Inhibitors of TGF-b: Cytotox Counterscreen; Potency, µM (titrated, usually from 46.1 µM), without a hit: top-dose activity change, negative = cytotoxicity, most hits filed as cytotoxic; HepG2 CAGA-GFP viability, ATP luminescence, 18 h; AID 588856, 2011; 0.76% of 410,000 active
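CellTiter-Glo luminescence gave cytotoxicity after 18 hours at 37 degrees C. The cells were HepG2 CAGA-GFP in 1% FBS DMEM, stimulated with 500 pg/mL TGF-beta after compound addition. %Activity was normalised to no-cell wells (complete cell-killing) and DMSO (no toxicity), and curves were fitted and classified.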
Numbers without * were called inactive; i = inactive; ? = inconclusive; · = not tested or not shown; ! = not active in a repeat; [ ] = remark or other dose. Compounds with a hit are over-represented: about 17% of the library has one in this group of screens. Calls come from the whole dose curve; as a rule, active = well fitted curve in the direction sought with a large enough effect; inconclusive = small, poorly fitted or top-dose-only effect, or another doubt; inactive = no such curve, though single readings can be large; an effect the other way counts as inactive or inconclusive. Potency is the fitted concentration of half-maximal effect.

SMILES	ATXN2 expr inh	TDP1 cell CPT	DT40 TDP1 no CPT	S2 tox	TGFb SMAD3 inh	HepG2 tox
CC1=C(C(=O)Nc2ccc(C)cc2C)C(c2ccccc2[N+](=O)[O-])n2ncc(C(=O)Nc3ccccc3)c2N1 (stereo unspecified)	·	?	26µM*	·	?	-2%
COc1ccc(CN2CCN(CC(O)Cn3c4ccccc4c4ccccc43)CC2)cc1 (stereo unspecified)	?	?	?	?	?	-108%
COc1ccc(CN(C)C(=O)CCl)cc1	·	2.3µM*	2.6µM*	?	11%	-13%
C=CCn1c(SCc2ccc(C#N)cc2)nnc1-c1ccc(C)cc1	-13%	?	16µM*	i	-35%	-6%
O=C(Nc1ccc(NC(=O)C2CC2)cc1)c1cccs1	21%	-25%	-10%	i	-8%	-15%
CC(C)(C)OC(=O)N1CCN(c2ccc([N+](=O)[O-])cc2)CC1	-19%	0%	3%	i	-1%	4%
C=CCN(c1ccccc1)S(=O)(=O)c1cccc(C(=O)N(CC)CC(=O)Nc2c(F)cccc2F)c1	-10%	23µM*	15µM*	?	-5%	-8%
COc1ccccc1CN(Cc1cc2cc3c(cc2[nH]c1=O)OCCO3)Cc1nnnn1Cc1ccco1	6%	26µM*	?	i	-1%	9%
C=CCNc1nc(Nc2ccc(OC)c(OC)c2)c2sc(-c3ccccc3)cc2n1	0%	1.8µM*	1.6µM*	i	-21%	-28%
O=C(Nc1ccc(F)cc1)c1ccccc1S(=O)(=O)c1ccccc1[N+](=O)[O-]	-14%	9%	15%	i	?	1%
Cc1ccc(S(=O)(=O)N2CCC(=O)CC2c2ccccc2)cc1 (stereo unspecified)	3%	-1%	-29%	i	1%	-7%
Cc1ccc(Nc2nc(N)nc(CN3CCN(Cc4ccc5c(c4)OCO5)CC3)n2)cc1	-4%	18µM*	18µM*	i	?	-49%
CN1CCC(N(C)C(=O)c2ccc(Cl)c(S(=O)(=O)N(C)c3ccc(Cl)cc3)c2)CC1	-16%	?	?	?	-23%	-1%
CCOc1ccc(-n2c(SCC(=O)N3CCc4ccccc43)nnc2-c2c[nH]c3ccccc23)cc1	-7%	?	?	i	-9%	-18%
Nc1c(C(=O)Nc2ccc(F)c(F)c2)sc2nc(-c3ccncc3)ccc12	4%	0%	-5%	i	76%	-13%
Cc1ccccc1NC(=O)CSc1nc2ccc(NC(=O)COc3ccccc3F)cc2s1	18µM*	13µM*	10µM*	?	?	-26%
COc1ccc(NC(=O)CCc2nnc3n(C)c(=O)c4sccc4n23)cc1	·	?	-26%	·	·	1%
CCOc1ccc(C(=O)c2cn(Cc3cccc(OC)c3)c3cc4c(cc3c2=O)OCO4)cc1	?	?	?	?	?	-21%
CC(=O)Nc1nc(C)nc(C)c1C(C)=O	27%	3%	2%	i	17%	4%
COc1ccc(N2CCN(CC(=O)Nc3ncc(C)s3)CC2)cc1	·	-7%	-16%	?	-5%	0%
COc1cccc(-c2ccnc(-n3ncc(C(=O)N(C)CCc4ccccn4)c3C)n2)c1	·	17%	-23%	i	·	·
CC(NC(=O)C(NC(=O)C(Cc1c[nH]c2ccccc12)NC(=O)OC(C)(C)C)C(C)C)C(N)=O (stereo unspecified)	-2%[11.3 µM]	7%	5%	i	9%	1%
O=C(NCc1ccccc1Cl)c1ccc2c(c1)OCO2	4%	?	16%	i	3%	-5%
Cc1cccc(N(CC(=O)NC2CCCC2)C(=O)c2nsc(Cl)c2Cl)c1C	0%	?	?	i	-9%	7%
Cc1cc(=O)c(C(=O)NCCCc2ccncc2)c2n1-c1ccccc1SC(c1cccs1)C2 (stereo unspecified)	·	?	-19%	i	·	·
SMILES	ATXN2 expr inh	TDP1 cell CPT	DT40 TDP1 no CPT	S2 tox	TGFb SMAD3 inh	HepG2 tox
CC(=O)N1CCN(C(=O)c2ccc(-c3ccccc3Cl)o2)CC1	·	0%	-18%	i	0%	-6%
CCCOc1ccc(/C=N/Nc2ccccc2[N+](=O)[O-])c(O)c1	?	10µM*	12µM*	?	5%	-6%
CCCCNc1c(-c2ccc(SC3CCCCC3)cc2)nc2ccccn12	3%	23µM*	23µM*!	?	?	-47%
CC1(C)C(C=C(Cl)Cl)C1C(=O)Nc1ccc([N+](=O)[O-])cc1 (stereo unspecified)	?	18µM*	16µM*	i	?	-94%
C=CCN(C)CC/C=C1\c2ccccc2CSc2ccccc21	-14%	?	?	i	-16%	-41%
O=C(CSc1n[nH]c(-c2ccccc2O)n1)N1CCCc2ccccc21	-17%	?	21µM*	i	-18%	-37%
NC(=O)c1ccc2c(=O)n3c(-c4cc(Cl)c(N)c(Cl)c4)csc3nc2c1	-24%	16µM*	18µM*	?	-4%	15%
COc1cccc(N=c2oc3cc(O)ccc3cc2C(=O)NCC2CCCO2)c1 (stereo unspecified)	-5%	?	21µM*	?	?	-50%
O=C(N/C=N/OCc1ccc(Cl)cc1Cl)NOCc1c(Cl)cccc1Cl	?	21µM*	23µM*	i	-16%	18µM*
COc1ccc(OC)c(CNC(=O)c2cc3cc4ccc(OC)cc4nc3o2)c1	-11%	27%	-8%	i	4%	2%
COc1ccc(-c2csc(NC(=O)c3c(C)noc3C)n2)cc1	4%	15µM*	23µM*	i	?	0%
COc1ccccc1N1CCN(C(=O)c2nc(-c3ccc(C)cc3)n3c2CCCCC3)CC1	1%	-29%	?	i	?	-2%
COc1cccc(CN(C)CC(=O)Nc2ccccc2C(C)C)c1	-28%	?	16µM*	i	-15%	-13%
COc1cc(/C=C2\SC(=O)N(CCNC(=O)c3cnc(C)cn3)C2=O)cc(OC)c1OC	13%	?	18µM*	i	-34%	-13%
O=C(Nc1nc2cc3c(cc2s1)OCCO3)c1ccncc1	32%	?	23µM*	i	-30%	-10%

Screening data: PubChem BioAssay, National Center for Advancing Translational Sciences (NCATS)
